HP1b binding inh – HTS for Inhibitors of HP1-beta Chromodomain Interactions with Methylated Histone Tails | AID 540317, 2011 | AlphaScreen HP1-beta / biotin-H3K9me3 peptide binding | Chromobox protein homolog 1 (Homo sapiens), P83916 | 390,000 tested, 0.56% active | Potency, µM (titrated, usually from 114 µM), actives largely listed as inhibitors; further: nearly all actives have a fitted effect of over 70% in size
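HP1-beta protein (50 nM final) preincubated 30 min at room temperature with biotinylated H3(1-18)K9me3 peptide (50 nM) in PBS pH 7.4, 0.01% Tween-20, then compound added for 30 min. AlphaScreen streptavidin donor/nickel chelate acceptor beads (10 ug/mL final), 30 min dark, luminescence read.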
PLK1 PBD block – qHTS for Inhibitors of PLK1-PDB (polo-like kinase 1 - polo-box domain): Primary Screen; Serine/threonine-protein kinase PLK1 (Homo sapiens), P53350; Plk1 PBD binding of FITC phosphopeptide, fluorescence polarization; Potency, µM, hits mostly inhibitors; 360,000 tested, 2.8% active; AID 720504, 2013; further: series mostly up to about 57 µM; nearly all actives have a fitted effect of over 65% in size
Sfp PPTase inh – qHTS Assay for Inhibitors of Bacillus subtilis Sfp phosphopantetheinyl transferase (PPTase). 4'-phosphopantetheinyl transferase ffp (Bacillus subtilis), Q9F4F7. Biochemical Sfp PPTase activity, qHTS. Potency, µM, most hits filed as inhibitors. 310,000 tested, 3.5% active. AID 1490, 2009;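 further: the enzyme is Sfp with the accession as filed and its product quenches rhodamine fluorescence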
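After 15 min at room temperature with compound, 15 nM Sfp received 5 uM rhodamine-CoA plus 12.5 uM BHQ-2-ybbR (50 mM Hepes pH 7.6, 10 mM MgCl2). Rate came from the fluorescence difference over 30 min, ex 525/em 598 nm.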
G9a block – qHTS Assay for Inhibitors of Histone Lysine Methyltransferase G9a. Histone-lysine N-methyltransferase EHMT2 (Homo sapiens), Q96KQ7. G9a H3K9 monomethylation, AlphaScreen, 2 h. Potency, µM (titrated, usually from 102 µM), usual class: inhibitors. 350,000 tested, 8.8% active. AID 504332, 2011; further: nearly all actives have a fitted effect of over 75% in size
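Quantitative HTS format: methyltransferase activity on a biotin-tagged H3K9 peptide is measured by AlphaScreen, using a rabbit anti-monomethyl-H3K9 antibody with streptavidin donor and anti-IgG acceptor beads. Final levels are 20 nM enzyme, 500 nM peptide, 20 uM SAM; 2 h RT.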
BAZ2B block – qHTS Assay for Inhibitors of BAZ2B. Bromodomain adjacent to zinc finger domain protein 2B (Homo sapiens), Q9UIF8. AlphaScreen BAZ2B-H3K14Ac peptide displacement. Potency, µM (doses to about 114 µM), actives largely listed as inhibitors. 360,000 tested, 4.4% active. AID 504333, 2011; further: nearly all actives have a fitted effect of over 60% in size
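BAZ2B (50 nM) with biotin-H3(5-23)K14Ac peptide (50 nM) in PBS pH 7.4, 0.01% Tween-20, preformed 30 min, then compound 30 min at room temperature; top concentration 110uM. AlphaScreen streptavidin donor/nickel chelate acceptor beads (10 ug/mL final), 20 min dark, signal read.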
JMJD2A Tudor inh – qHTS Assay for Inhibitors of JMJD2A-Tudor Domain. Lysine-specific demethylase 4A (Homo sapiens), O75164. AlphaScreen JMJD2A-Tudor / H3K4me3 peptide binding. Potency, µM (highest dose often 114 µM), actives largely listed as inhibitors. 390,000 tested, 4.4% active. AID 504339, 2011; further: nearly all actives have a fitted effect of over 50% in size
Numbers stand for hits; [ ] = remark or other dose. Sampled rows, rich in hits. Any-hit rate of the full collection: about 12%. The call rests on the fitted dose curve; in most records, active means well fitted curve in the direction sought with a large enough effect; inconclusive means small, poorly fitted or top-dose-only effect, or another doubt; inactive means no such curve, though single readings can be large; an effect the other way counts as inactive or inconclusive.

`CCN1c2ccccc2-c2nc(SCC(=O)Nc3cc(F)ccc3F)ncc2S1(=O)=O` gave HP1b binding inh inactive, G9a block inactive, BAZ2B block inactive and JMJD2A Tudor inh inactive.
O=C(Cc1ccccc1Cl)NC1(O)C(=O)c2ccccc2C1=O was read as HP1b binding inh inactive, PLK1 PBD block inactive, Sfp PPTase inh inactive, G9a block 56µM, BAZ2B block inactive and JMJD2A Tudor inh inactive.
CCOC(=O)C1CCN(S(=O)(=O)c2ccc3c(c2)CCN3C(C)=O)CC1 was read as HP1b binding inh inactive, PLK1 PBD block inactive, Sfp PPTase inh inactive, G9a block inactive, BAZ2B block inactive and JMJD2A Tudor inh inactive.
Screening CCCc1ccc(-c2c(C)sc(N)c2C#N)cc1 returned HP1b binding inh inconclusive, PLK1 PBD block inactive, Sfp PPTase inh 35.5µM, G9a block 39.8µM, BAZ2B block inconclusive and JMJD2A Tudor inh inactive.
For Cc1ccc(-n2c(=O)c3c(cnn3C)n(CC(=O)Nc3cc(C)ccc3C)c2=O)cc1 the results were HP1b binding inh inactive, G9a block inactive, BAZ2B block inactive and JMJD2A Tudor inh inactive.
`CS(=O)(=O)N1CCC2(CC1)CN(c1ncccn1)C2` gave Sfp PPTase inh inactive and G9a block inactive[12.7 µM].
`Cc1ccc(-c2n[nH]c(=S)n2/N=C/c2ccncc2)cc1` gave HP1b binding inh inactive, PLK1 PBD block inconclusive, Sfp PPTase inh inactive, G9a block 1.58µM, BAZ2B block inactive and JMJD2A Tudor inh inconclusive.
For CCOc1ccc(Nc2nc3cc(S(=O)(=O)N(CC)CC)ccc3o2)cc1 the results were HP1b binding inh inactive, PLK1 PBD block 5.3µM, Sfp PPTase inh 8.9µM, G9a block 2.2µM, BAZ2B block inactive and JMJD2A Tudor inh inactive.
`Cc1nnc(N2CCC(C(=O)N3CCCCCC3)CC2)c2nn(-c3ccc(Cl)cc3)c(C)c12` gave HP1b binding inh inactive, PLK1 PBD block inactive, Sfp PPTase inh inactive, G9a block inactive, BAZ2B block inactive and JMJD2A Tudor inh inactive.
`COc1cccc(CC2(CO)CCCN(Cc3[nH]c4ccc(C)cc4c3C)C2)c1` (stereo unspecified) gave HP1b binding inh inactive, PLK1 PBD block inactive, Sfp PPTase inh inactive, G9a block 45µM, BAZ2B block inconclusive and JMJD2A Tudor inh inactive[11.4 µM].
Cc1nc(C)c(C(=O)C2=C(O)C(=O)N(CCN(C)C)C2c2cccs2)s1 (stereo unspecified) was read as HP1b binding inh inactive, PLK1 PBD block inactive, Sfp PPTase inh inactive, G9a block inactive, BAZ2B block inactive and JMJD2A Tudor inh inactive.
COc1ccc(NC(=O)C2CCN(S(=O)(=O)c3c(C)noc3/C=C/c3ccco3)CC2)cc1 was read as HP1b binding inh inactive, G9a block inactive and JMJD2A Tudor inh 10µM.
Screening CCN1CCN(C(CNS(=O)(=O)c2ccc(Br)cc2)c2cccnc2)CC1 (stereo unspecified) returned HP1b binding inh inactive, PLK1 PBD block inactive, Sfp PPTase inh inactive, G9a block inactive, BAZ2B block inactive and JMJD2A Tudor inh inactive.
`COC(=O)c1ccccc1S(=O)(=O)N1CCC(NC(=O)C(Cc2cccc(OC)c2OC)NC(C)=O)CC1` (stereo unspecified) gave HP1b binding inh inactive, PLK1 PBD block inactive, Sfp PPTase inh inactive, G9a block inactive, BAZ2B block inactive and JMJD2A Tudor inh inactive.
COc1ccc(OC)c(-n2c(-c3ccccc3)n[nH]c2=S)c1 was read as HP1b binding inh inactive, PLK1 PBD block inactive, Sfp PPTase inh inactive, G9a block inconclusive, BAZ2B block inactive and JMJD2A Tudor inh 3.16µM.
Screening Cc1c(NC(=O)c2cccnc2C(=O)O)cccc1C(=O)O returned HP1b binding inh inconclusive, PLK1 PBD block inactive, Sfp PPTase inh inconclusive, G9a block 8.91µM, BAZ2B block 35.5µM and JMJD2A Tudor inh 2.51µM.
Screening Cc1nc2cc3nc(C)sc3cc2s1 returned HP1b binding inh inconclusive, PLK1 PBD block 30µM, Sfp PPTase inh 40µM, G9a block 7.1µM, BAZ2B block inactive and JMJD2A Tudor inh inactive.
`CC(=O)N=c1sc2nc3ccccc3nc2n1N(C(C)=O)C(C)=O` gave HP1b binding inh inconclusive, PLK1 PBD block inconclusive, Sfp PPTase inh 45µM, G9a block inconclusive, BAZ2B block 50µM and JMJD2A Tudor inh 7.9µM.

From PubChem BioAssay
